Laboratory results from PubChem BioAssay (NCI).
This is part of a sample that, as a whole, favours compounds with a hit. Of some 79,000 tested, about 15% had one in any assay. Unmarked numbers belong to inactive results. Active and inactive are the calls of the source. Cut-off read from the data, not from the text of the source: active = growth inhibition above about 70%; inactive = the rest.

Tests used:
[1] = NCI Yeast Anticancer Drug Screen. Data for the rad50 strain (AID 155);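 note: 0% = growth of vehicle-only cultures of the same strain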; conditions: S. cerevisiae rad50 strain growth inhibition, active compounds read high
How it was run: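 Inhibition values express reduced yeast growth in compound-treated cultures relative to vehicle-treated controls.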

[2] = NCI Yeast Anticancer Drug Screen. Data for the mec2-1 strain (AID 157); conditions: S. cerevisiae mec2-1 strain, active compounds read high
How it was run: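 Vehicle-treated cultures served as reference for growth inhibition of compound-exposed mec2-1 yeast.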

[3] = NCI Yeast Anticancer Drug Screen. Data for the sgs1 mgt1 strain (AID 161);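 note: 0% = growth of cultures given vehicle only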; conditions: S. cerevisiae sgs1 mgt1 strain, active compounds read high
How it was run: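 Mutant yeast exposed to compound; growth scored against vehicle-only wells.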

[4] = NCI Yeast Anticancer Drug Screen. Data for the cln2 rad14 strain (AID 165);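 note: 0% = growth equal to vehicle treated cultures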; conditions: S. cerevisiae cln2 rad14 strain, active compounds read high
How it was run: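 Each compound was tested on cln2 rad14 yeast. Inhibition of growth was calculated against vehicle-exposed controls.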

[5] = NCI Yeast Anticancer Drug Screen. Data for the bub3 strain (AID 167); conditions: S. cerevisiae bub3 mutant strain, active compounds read high
How it was run: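 Steps: expose the mutant yeast strain to compound; grow alongside vehicle-treated cultures; measure growth; express inhibition against the vehicle cultures.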

[6] = NCI Yeast Anticancer Drug Screen. Data for the mlh1 rad18 strain (AID 175); conditions: S. cerevisiae mlh1 rad18 strain growth inhibition, active compounds read high
How it was run: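 Vehicle-treated cultures served as the reference for growth inhibition in a yeast strain carrying DNA damage repair alterations exposed to each compound.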

[7] = at 5.0 µM (retest, dose inferred, filed as 0.5)
[8] = at 50.0 µM (retest, dose inferred, filed as 5.0)

SMILES | growth inhibition [1, 7] | growth inhibition [1, 8] | growth inhibition ([1]; at 50.0 µM) | growth inhibition [2, 7] | growth inhibition [2, 8] | growth inhibition ([2]; at 50.0 µM) | growth inhibition [3, 7] | growth inhibition [3, 8] | growth inhibition ([3]; at 50.0 µM) | growth inhibition [4, 7] | growth inhibition [4, 8] | growth inhibition ([4]; at 50.0 µM) | growth inhibition [5, 7] | growth inhibition [5, 8] | growth inhibition ([5]; at 50.0 µM) | growth inhibition [6, 7] | growth inhibition [6, 8] | growth inhibition ([6]; at 50.0 µM)
NCCNCCN1CC1 | -2% | 0% | 64.9% | 1% | 1% | 0.35% | 1% | -1% | 39.9% | -2% | -3% | 19.1% | -1% | -6% | 33% | -1% | -1% | 40%
S=C=[N][Sn]([N]=C=S)([c]1ccccc1)[c]1ccccc1.c1ccc2nc(-c3ccc4ccccc4n3)ccc2c1 | 72% (active) | 98% (active) | 89.3% (active) | 65% | 99% (active) | 91.2% (active) | 84% (active) | 99% (active) | 91.5% (active) | 51% | 99% (active) | 90.8% (active) | 85% (active) | 99% (active) | 90% (active) | 77% (active) | 98% (active) | 77.5% (active)
CNP1(=O)OC(c2ccccc2)=CCN1CCCl (stereo not given) | 3% | -1% | 76.3% (active) | -2% | 10% | 47.6% | 5% | -1% | 58.8% | 0% | 6% | -30.3% | 0% | -2% | 23.9% | 0% | 5% | 71.2% (active)
NCCNCCNCCNCCN (tested in a mixture with another compound) | 0% | 1% | 90.3% (active) | -35% | 0% | 25.8% | 0% | 2% | 52.9% | 2% | 4% | 35.8% | -1% | -5% | 80% (active) | 0% | 2% | 62.5%
O=C1OCC2CC3C4C=CC(C4)C3C12 (stereo not given) | 40% | 99% (active) | 99.2% (active) | 47% | 100% (active) | 99.5% (active) | 69% | 99% (active) | 99.4% (active) | 4% | 99% (active) | 99% (active) | 20% | 99% (active) | 99.4% (active) | 77% (active) | 99% (active) | 99.2% (active)
